In PubChem BioAssay (NCI) one finds growth data, which are given here for 31 molecules.

Compounds without any hit were thinned out: in the full panel of roughly 83,000, 20% have a hit.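 A percent growth of 40 corresponds to 60% growth inhibition; 0 means no net growth; -100 means all cells died. Active threshold: below 10.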 Unmarked numbers belong to inactive results. The source made the active and inactive calls.

This test has as its system OVCAR-8 ovarian. As to the kind of experiment: NCI-60 one-dose screen, 48 h (100 = growth as untreated, 0 = no growth, -100 = all killed). As to conditions: 10 µM.
As to `CC(=O)Nc1nc(-c2ccc(N3CCN(C)CC3)c(NS(=O)(=O)c3cccc4c(N(C)C)cccc34)c2)cs1`, the growth was 76.7%.

Turning to `CN1CCN(Cc2ccc(C(=O)Nc3cccc(Nc4ccc5cc(O)ccc5n4)c3)cc2C(F)(F)F)CC1`, the growth was 4.28% (active).

On to `O=C(c1ccc(O)cc1)C1[C@H](c2ccccc2Br)[C@@H](c2ccccc2)NC12C(=O)Nc1ccc(Br)cc12` (stereo partly specified), for which the growth was 48.6%.

`Brc1ccc(/C=N/Nc2ncnc3sc4c(c23)CCN(Cc2ccccc2)C4)cc1`: the growth was 3.8% (active).

`O=C(c1ccc(O)cc1)C1[C@H](c2ccc(Br)cc2)[C@@H](c2ccccc2)NC12C(=O)Nc1ccccc12` (stereo partly specified): the growth is 32.4%.

In the case of `O=c1[nH][nH]c(Nc2ccccc2)c1N=Nc1ccc(F)cc1`, the growth was 101%.

`Cc1ccc(-c2nc3ccc(C(=O)N=Nc4c(O)[nH]c5ccc(Cl)cc45)cc3[nH]2)cc1`: the growth was -33.9% (active).

Regarding `COc1ccc(C(=O)Nc2ccc(-c3ccc4c(c3)NC(=O)/C4=C\c3ccc[nH]3)cc2)cc1`, the growth is -22.3% (active).

For the molecule `CNCc1cccc2c1OCCCCCC[C@@](C)(O)CC1(CC1)S(=O)(=O)c1ccc(cc1)-c1cnc(N)c(n1)C(=O)N2`, the growth is -65.5% (active).

As for `COc1cccc2nc(Nc3ccc(F)c(NC(=O)c4ccc(CN5CCN(C)CC5)c(C(F)(F)F)c4)c3)ccc12`, the growth was 30.9%.

On to `CCOC(=O)C1NN(c2ccc(S(N)(=O)=O)cc2)c2nc3nc(-c4cccs4)cc(-c4cccs4)c3c(=O)n21` (stereo unspecified), for which the growth was 86.7%.

Regarding `O=C1Nc2cc(Cl)ccc2/C1=C/c1cccc(OCc2ccc(Br)cc2F)c1`, the growth is -15.8% (active).

For the molecule `O=C(c1ccc(Cl)cc1)C1[C@H](c2ccccc2Br)[C@@H](c2ccccc2)NC12C(=O)Nc1ccc(Br)cc12` (stereo partly specified), the growth was 13.7%.

As for `O=c1[nH]n(C(=S)N/N=C/c2ccc(F)cc2)c(=O)c2ccccc12`, the growth is 36.4%.

In the case of `CC1(C)CC[C@]2(C(=O)O)CC[C@]3(C)C(=CC[C@@H]4[C@@]5(C)C/C(=C/c6ccncc6)[C@H](O)C(C)(C)[C@@H]5CC[C@]43C)[C@@H]2C1`, the growth was 44.5%.

In the case of `CC1(C)CC[C@]23CC[C@]4(C)[C@H](CC[C@@H]5[C@@]6(C)CC[C@H](N)C(C)(C)[C@@H]6CC[C@]54C)[C@H]2[C@H]1OC3=O`, the growth was -50.7% (active).

For `C#CCNC(=O)[C@]12CCC(C)(C)C[C@H]1C1=CC[C@@H]3[C@@](C)(CCC#N)[C@H](C(=C)C)CC[C@@]3(C)[C@]1(C)CC2`, the growth was 64.2%.

In the case of `COC1CC(Cn2cc(COc3ccc4ccc(=O)oc4c3)nn2)C(OCc2ccccc2)C(OCc2ccccc2)C1OCc1ccccc1` (stereo unspecified), the growth was 103%.

For the molecule `Cc1cccc2cc(-c3cc(-c4ccccc4)nc(=O)[nH]3)c(Cl)nc12`, the growth was 72.8%.

Regarding `Cc1ccc(CSc2nc(-c3ccc(F)cc3)c(C#N)c(=O)[nH]2)cc1`, the growth was 97.8%.

`O=C1Nc2cc(-c3ccc(NC(=O)c4cccc([N+](=O)[O-])c4)cc3)ccc2/C1=C/c1ccc[nH]1`: the growth was 90.4%.

Regarding `C=C(C)[C@@H]1CC[C@]2(COP(=O)(OCC)OCC)CC[C@]3(C)[C@H](CC[C@@H]4[C@@](C)(CCCN)[C@H](C(=C)C)CC[C@]43C)[C@@H]12`, the growth is 26%.

Take `O=C(CS(=O)(=O)c1oc(-c2ccc(Cl)cc2)nc1S(=O)(=O)c1ccc(Cl)cc1)N1CCOCC1`: the growth is 28.3%.

Turning to `CN1CCN(c2ccc(Nc3nc(NCCCNC(=O)c4ccc(Cl)cc4)c4sccc4n3)cc2)CC1`, the growth is 67.9%.

On to `CN1CCN(c2ccc(Nc3nc(NCCNC(=O)c4ccc(C(F)(F)F)cc4)c4sccc4n3)cc2)CC1`, for which the growth is 21%.

`O=C(NCCCCC(c1ccc(F)cc1)c1ccc(F)cc1)NCCCc1cccnc1`: the growth is 11.4%.

As to `O=C(c1ccc(Cl)cc1)C1[C@H](c2ccc(Br)cc2)[C@@H](c2ccccc2)NC12C(=O)Nc1ccc(Br)cc12` (stereo partly specified), the growth is -56.7% (active).

For the molecule `COc1ccc2[nH]c(O)c(N=NC(=O)COc3ccc(NC(=O)Nc4ccc(Cl)cc4)cc3)c2c1`, the growth is -28.6% (active).

For the molecule `CONC[C@]1(C)C=C2C(=O)[C@](C)(O)C3(CC3)C(C)=C2[C@H]1O`, the growth is -6.95% (active).

`COC[C@@H](CC(C)C)N=C1NC(=O)/C(=C/c2ccc3ncoc3c2)N1`: the growth is 12.4%.

On to `O=C(c1ccc(Cl)cc1)C1[C@H](c2ccccc2Br)[C@@H](c2ccccc2)NC12C(=O)Nc1ccccc12` (stereo partly specified), for which the growth was 27.4%.
